# Screens (PubChem)
# Most compounds without a hit are left out; they make up all but 2.2% or so of the library.
# Rce1 inhib: yeast Rce1p protease inhibitors, primary screen, biochemical, fluorescence, cell-free homogeneous; calls only; 290,000 compounds, 0.27% hits; yeast membranes, quenched prenylated peptide cleavage fluorescence; AID 2563, 2010; CAAX prenyl protease 2 (Saccharomyces cerevisiae (strain ATCC 204508 / S288c)), Q03530;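 active = fall in fluorescence gain of 50% or more versus controls, with final raw signal at or below 3038400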;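 also: plate controls were neutral control wells for no effect and wells lacking membranes for full effect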
# NPR1 activator: GC-A stimulated cGMP production enhancers – HEK293 GC-A cells, cGMP TR-FRET, EC30 ANP, primary screen; 370,000 compounds, 0.14% hits; 0% at EC30 ANP, 100% saturating ANP; Atrial natriuretic peptide receptor 1 (Homo sapiens), P16066; activation, % at 10 µM; in the data active = activation above about 40%
# GC-B act: human GC-B receptor activators, primary screen, HEK293 GC-B cells, cGMP TR-FRET, EC30 CNP | Atrial natriuretic peptide receptor 2 (Homo sapiens), P20594 | 0% at EC30 CNP, 100% saturating CNP | activation, % at 10 µM | 370,000 compounds, 0.11% hits | AID 1920062, 2024;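 active = activation at 10 µM reaching about 35% in either raw or pattern-adjusted values, limit read from the data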
# PfM18AAP inh: PfM18AAP inhibitors, malaria aminopeptidase, primary screen, biochemical, QFRET, recombinant enzyme | 290,000 compounds, 1.2% hits | AID 1822, 2009 | inhibition, % at 7.35 µM | H-Glu-NHMec fluorogenic cleavage;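 active = inhibition above the campaign mean inhibition over all tested compounds plus 3 SD, cut at about 28% in these data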;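 also: 0% = plate median of test compound wells and 100% = 2 mM ZnCl2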
# PLC-beta3 inh: human PLC-beta3 inhibitors, primary screen, biochemical, fluorescence | Purified PLC-beta3, fluorogenic substrate | inhibition, % at 12.2 µM | 370,000 compounds, 0.18% hits | AID 720704, 2013; in the data active = inhibition above about 11%;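 also: 0% = median of compound wells on plate and 100% = full blocker control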
# PLCg1 inh: PLC-gamma1 enzyme inhibitors, primary screen, biochemical, fluorescence, purified enzyme | 1-phosphatidylinositol 4,5-bisphosphate phosphodiesterase gamma-1 (Homo sapiens), P19174 | fluorogenic substrate | inhibition, % at 12.2 µM | 370,000 compounds, 0.84% hits | AID 720700, 2013
# PLCg1 ctr: PLC-gamma1 enzyme inhibitors, counter-screen for PLC-beta3 inhibitor project, biochemical, fluorescence; inhibition, % at 12.3 µM; 3,300 compounds, 3.1% hits; purified PLC-gamma1, fluorogenic substrate; shares compounds with PLCg1 inh
# PLCbeta3 conf: PLC-beta3 inhibitor confirmation, biochemical, fluorescence, purified enzyme. fluorogenic substrate fluorescence. 3,300 compounds, 1% hits. inhibition, % at 12.3 µM. shares compounds with PLCg1 inh; in the data active = inhibition above about 11%
# The depositor's hits bear a star; i = inactive; nt = no result given. Rule as the data show it, unless noted: active = inhibition above about 9.5%; inactive = the rest.
SMILES,Rce1 inhib,NPR1 activator,GC-B act,PfM18AAP inh,PLC-beta3 inh,PLCg1 inh,PLCg1 ctr,PLCbeta3 conf
COc1ccc(NC(=O)c2ccccc2NC(=O)COc2ccccc2)cc1,i,5,-4,-4,3,4,nt,nt
COc1ccc(-c2cc(CNC(=O)CN3CCN(C)CC3)on2)cc1,i,1,2,10,-369,9.5*,-7,-2
CC1=NN(c2ccc(C)c(C)c2)C(=O)C1C(c1cccc(O)c1)C1C(=O)N(c2ccc(C)c(C)c2)N=C1C (stereo not drawn),i,1,6,6,5,16*,0,-1
CC(C)C[C@@H]1COc2cccc(N3CCSCC3)c2S(=O)(=O)N1C,nt,1,-1,nt,-1,-1,nt,nt
CC(=O)Nc1ccc(S(=O)(=O)N/N=C/c2ccc(C)s2)cc1,i,1,-5,5,12*,4,-4,1
Cc1cc(C)nc(NCC(O)COc2ccccc2C)n1 (stereo not drawn),i,2,1,-3,9,12*,-4,-2
Cc1ccc(/C=C2/C(=O)c3ccc(C(=O)O)cc3C2=O)o1,i,5,3,18,-5,19*,-3,-13
COCC(=O)Nc1ccccc1C(=O)Nc1ccc(OC)cc1,i,-1,2,0,1,11*,-7,-1
O=C(NCc1ccccc1)[C@@H]1CCCN1C(=O)[C@H]1CCCN1C(=O)c1cccc(F)c1,nt,-1,-3,nt,2,3,nt,nt
COc1ccc(C2C(C#N)=C(C)NC(C)=C2C#N)c(OC)c1,i,-4,-6,-6,-24,-16,nt,nt
COC(=O)[C@]12C[C@H](CC(=O)NCC34CC5CC(CC(C5)C3)C4)C(=O)N(CCC3=CCCCC3)C1=C[C@H](C(C)C)O[C@@H]2C1CC1,nt,3,2,nt,5,1,nt,nt
Nc1c(C(=O)N/N=C/c2ccc([N+](=O)[O-])cc2)cnn1-c1ccccc1,i,3,-9,-16,-1,10*,5,6
O=C(NCCc1ccc(Cl)cc1Cl)c1cncc(Br)c1,i,-16,-12,-5,0,11*,-6,-2
CC(C)(C)c1ccc(-c2nnc(SCC(=O)Nc3ccc4c(c3)OCCO4)n2-c2ccc(Cl)cc2)cc1,nt,-1,10,nt,2,0,nt,nt
CCOC(=O)CC[C@@H]1CC[C@]2(CCCN(C(=O)C3CCCCC3)C2)O1,nt,0,-3,nt,-5,4,nt,nt
CN1CC=C(c2ccc(C(F)(F)F)cc2)N(c2ccccc2)C1=O,nt,2,4,nt,-3,1,nt,nt
Cc1ccc(C)c(NC(=O)C2CCCN2S(=O)(=O)c2cccc3cccnc23)c1 (stereo not drawn),nt,2,-4,nt,4,3,nt,nt
Cc1nc2ccccn2c1P(=O)(c1ccccc1)c1ccccc1,nt,-13,-15,nt,3,1,nt,nt
CCn1c(SCc2ccc(F)cc2)nc2ccccc2c1=O,i,-9,-3,-8,-1,11*,-4,-6
CC(C)(C)NC(=O)NC(=O)COc1ccc(Br)cc1Br,i,0,-1,-4,7,11*,-2,1
COC(=O)c1c(C)[nH]c(C(C)=O)c1C,i,3,3,1,0,11*,7,4
O=C(Nc1cccc([N+](=O)[O-])c1)Nc1cccc([N+](=O)[O-])c1,i,2,0,-2,-2,0,nt,nt
O=C(CCC(=O)Nc1ccccc1Cl)NNC(=O)NC1CCCCC1,i,1,1,0,-9,0,nt,nt
O=C(Cc1cccs1)N1CCC(c2nc3c(nnn3Cc3ccccc3Cl)c(=O)[nH]2)CC1,i,18,23,3,17*,18*,11*,16*
O=C(Nc1cccc([N+](=O)[O-])c1)Nc1ccc2c(c1)OCCO2,i,2,1,0,-1,10*,1,3
SMILES,Rce1 inhib,NPR1 activator,GC-B act,PfM18AAP inh,PLC-beta3 inh,PLCg1 inh,PLCg1 ctr,PLCbeta3 conf
C/C(=N/NC(=O)c1ccccc1)c1ccc(NC(=O)C(F)(F)F)cc1,i,1,5,-11,11*,8,-4,-1
O=C(CCCN1C(=O)/C(=C\c2ccco2)SC1=S)Nc1ccc(O)cc1C(=O)O,i,-2,3,8,-25,9.6*,-11,-24
Cc1ccsc1/C=N/NC(=O)C1CC(=O)N(c2ccccc2)C1 (stereo not drawn),i,2,2,0,11*,3,4,3
CCC(C)NC(=O)c1ccccc1NC(=O)COc1ccc(OC)cc1 (stereo not drawn),i,-4,-3,-8,6,11*,-3,0
CC(C)(C)OC(=O)/C=C/[C@@H](CC1CCCC1)Sc1ccc(C(C)(C)C)cc1,nt,-1,2,nt,4,-1,nt,nt
C[C@@H]1CN([C@H](C)CO)C(=O)c2cc(Br)cnc2O[C@H]1CN(C)C(=O)c1ccc(F)cc1,nt,-4,-7,nt,1,0,nt,nt
O=C(NCC1CC1)c1csc(COCCO)n1,nt,2,5,nt,13*,6,0,-7
O=C(COc1c(Cl)cc(Cl)cc1Cl)N/N=C/c1ccc[nH]1,nt,2,-9,nt,1,0,nt,nt
O=C(c1ccc2snnc2c1)N1CCN(c2ccccn2)CC1,i,0,-1,7,6,15*,-5,0
COc1cccc(-c2cc3nc(C)c(C)c(N4CCN(Cc5ccco5)CC4)n3n2)c1,nt,0,-8,nt,-84,-57,nt,nt
COc1ccc(/C=N/NC(=S)Nc2ccccc2)cc1COc1ccc(F)cc1,i,-2,1,0,16*,11*,-11,-10
COc1cccc(-c2noc(C(C)n3nc(C)c([N+](=O)[O-])c3C)n2)c1 (stereo not drawn),i,-4,-7,3,8,11*,-6,-3
O=C(CCCN1C(=O)/C(=C\c2cccs2)SC1=S)Nc1cccc(C(=O)O)c1,i,0,-1,-11,1,0,nt,nt
